This passage reports GFP response vs DMSO results from PubChem BioAssay AID2016 (NMMLSC, 2009).

Among all 330,000 compounds or so, about 1,700 (0.52%) were called active. For the sample, actives were picked, then their nearest neighbours and some compounds at random. Values without a mark were called inactive.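 Rule for the calls: active = GFP response versus DMSO above a set limit, roughly screen mean plus 3 SD (cut at about 180% in these data); inconclusive = fewer than 70 cells counted for a yeast strain; inactive = the rest.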

The assay is described as follows: modulators of MEP2-GFP levels in yeast, primary screen, S. cerevisiae, multiplex flow cytometry, MLPCN library (AID 2016).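 Note: median GFP fluorescence of the barcode-gated MEP2-GFP cells per well.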 The note with it: S. cerevisiae MEP2-GFP strain, 3 h, at 10 µM, active compounds read high, 100% = DMSO control level. Background: In flow cytometry, cells or beads pass a laser one at a time.
Regarding `CC(=O)C1=C(C)NC(=O)NC1c1ccc2c(c1)OCO2` (configuration not stated), the GFP response vs DMSO is 179% [may fluoresce violet] (active).

With `Fc1ccc(/C=N/Nc2nc(-c3cccnc3)nc3ccccc23)cc1`, the GFP response vs DMSO is 195% (active).

`C/C(Cl)=C\Cn1c(Nc2cccc(C)c2)nc2c1c(=O)n(C)c(=O)n2C`: the GFP response vs DMSO is 91.5%.

For the molecule `O=C(CCc1ccc(S(=O)(=O)N2CCOCC2)cc1)NN=C1CCCCCCC1`, the GFP response vs DMSO was 104%.

With `CCc1cccc(C)c1NS(=O)(=O)c1cc(Br)cnc1N`, the GFP response vs DMSO was 105%.

Take `CCCCn1c(N)c(N(CC)C(=O)c2ccc(N(C)S(=O)(=O)c3ccc(C)cc3)cc2)c(=O)[nH]c1=O`: the GFP response vs DMSO was 98%.

In the case of `COCCN1C(=O)N[C@@H](c2ccccc2)C(C(=O)OC)=C1C`, the GFP response vs DMSO was 91.3%.

With `CCc1ccccc1NC(=O)CSc1nnc(CCNC(=O)OC(C)(C)C)o1`, the GFP response vs DMSO is 114%.

With `CCCCC1N2CC3([N+](=O)[O-])CN1CC([N+](=O)[O-])(C2)C3(C)C` (configuration not stated), the GFP response vs DMSO was 96.3%.

As to `O=C(COC(=O)/C=C/c1cccc(Cl)c1)NCCc1ccccc1`, the GFP response vs DMSO was 114%.

As for `O=c1c(-c2ccccc2Cl)c[nH]n1-c1ccccc1`, the GFP response vs DMSO was 99.8%.

In the case of `CC(=O)NCC(=O)N1CCC(n2nccc2NC(=O)CCCc2ccccc2)CC1`, the GFP response vs DMSO is 95.6%.

Regarding `COCC1CCN(C(=O)c2ccc3oc(Cc4ccccc4)nc3c2)C1` (configuration not stated), the GFP response vs DMSO was 101%.

On to `O=C(c1ccncc1)N1CCN(S(=O)(=O)c2cc(C(F)(F)F)cc(C(F)(F)F)c2)CC1`, for which the GFP response vs DMSO is 103%.

For `Cc1cc(C)c2nc(N(CCN(C)C)C(=O)/C=C/c3cccs3)sc2c1`, the GFP response vs DMSO is 110%.

For the molecule `N#Cc1cccc(NC(=O)COC(=O)c2ccccc2C(=O)c2ccc(Cl)c([N+](=O)[O-])c2)c1`, the GFP response vs DMSO was 112%.

On to `Nc1nc(Sc2ncccc2[N+](=O)[O-])n[nH]1`, for which the GFP response vs DMSO was 96.3%.

`O=C(N/N=C/c1cccc([N+](=O)[O-])c1)C1CC(=O)N(c2ccc(Br)cc2)C1` (configuration not stated): the GFP response vs DMSO was 100%.

Consider `CC1CC(=S)Nc2ccccc2N1Cc1ccccc1` (configuration not stated), for which the GFP response vs DMSO is 98.4%.

Turning to `COc1ccc(CN2CCCC(C(=O)c3ccc(Cl)cc3)C2)cc1Cn1cncn1` (configuration not stated), the GFP response vs DMSO was 99.8%.

Regarding `COc1ccc(C(=O)Nc2cccc(S(C)(=O)=O)c2)cc1`, the GFP response vs DMSO was 112%.

In the case of `COc1ccc(-c2nnn(Cc3nc(N)nc(N4CCCCC4)n3)n2)cc1`, the GFP response vs DMSO was 107%.

In the case of `COc1ccc(/C=C/CN2CCN(Cc3ccc(C)cc3)C(CCO)C2)cc1` (configuration not stated), the GFP response vs DMSO is 104%.

Turning to `Cc1ccc(C(=O)Nc2ccn(C)n2)cc1`, the GFP response vs DMSO is 109%.

`CCOc1cc(N2CCOCC2)c(OCC)cc1NC(=O)c1ccc(C)s1`: the GFP response vs DMSO was 94.6%.

Consider `O=C(c1ccccc1)N1CCN(c2ccc([N+](=O)[O-])c(NCc3ccco3)c2)CC1`, for which the GFP response vs DMSO was 102%.

In the case of `CCOc1cc2[nH]c(=O)n(CCC(=O)NCc3ccc(OC)cc3)c(=O)c2cc1OCC`, the GFP response vs DMSO is 223% [may fluoresce violet] (active).

With `O=C(CC1SC(N2CCOCC2)=NC1=O)Nc1ccccc1F` (configuration not stated), the GFP response vs DMSO is 91.9%.

`CCN(CC)Cc1cc(C(C)=O)ccc1O`: the GFP response vs DMSO was 103%.

Turning to `COc1ccc(S(=O)(=O)NC(C)C(=O)NCc2ccncc2)cc1Cl` (configuration not stated), the GFP response vs DMSO was 102%.

Take `Cc1ccc2sc(N(CCN(C)C)C(=O)/C=C/c3cccs3)nc2c1C`: the GFP response vs DMSO is 253% [may fluoresce violet] (active).

As to `COc1ccccc1NS(=O)(=O)c1ccc(C)c(C(=O)NCC(c2ccco2)N(C)C)c1` (configuration not stated), the GFP response vs DMSO was 104%.

For `COc1ccc(O[C@H]2C=C[C@@H](c3ccccc3)O[C@@H]2CO/N=C/C[C@@H]2C=C[C@H](OC(C)=O)[C@@H](COC(C)=O)O2)cc1`, the GFP response vs DMSO is 90%.

Consider `CCOCCn1c(-c2ccccc2)nc2ccccc21`, for which the GFP response vs DMSO was 236% [may fluoresce violet] (active).

In the case of `O=C(CSc1n[nH]c(=O)n1-c1ccccc1)Nc1ccccc1C(F)(F)F`, the GFP response vs DMSO is 109%.

`COc1ccc(C(=O)N(Cc2ccccc2)c2ccc(C)cc2)cc1S(=O)(=O)N1CCOCC1`: the GFP response vs DMSO is 103%.

Consider `Cc1ccc2nc(-c3ccc(SCC(=O)Nc4cc(C)on4)nc3)[nH]c2c1`, for which the GFP response vs DMSO is 103%.

`O=C(CC(n1cncn1)C(Cl)(Cl)Cl)c1ccc([N+](=O)[O-])cc1` (configuration not stated): the GFP response vs DMSO was 91.9%.

For `O=C(CSc1nnnn1-c1ccc(O)cc1)c1ccc(F)cc1`, the GFP response vs DMSO was 106%.

As for `COc1ccc2cc1Oc1ccc(cc1)C[C@H]1c3cc(c(OC)cc3CCN1C)Oc1c(O)c(OC)cc3c1[C@H](C2)N(C)CC3`, the GFP response vs DMSO was 99.2%.

Regarding `Cc1ccc(Nc2nc(C)cc(C)c2C(N)=O)cc1`, the GFP response vs DMSO is 209% [may fluoresce violet] (active).

In the case of `CCC(Oc1ccccc1)C(=O)NCc1cccnc1` (configuration not stated), the GFP response vs DMSO is 101%.

Take `C=CCc1cccc(/C=N/NC(=O)COc2ccc(-n3cnnn3)cc2)c1O`: the GFP response vs DMSO is 102%.

As for `O=C(CC12CC3CC(CC(C3)C1)C2)Nc1ccc2c(c1)COC2=O`, the GFP response vs DMSO was 99.2%.

As to `FC(F)(F)Oc1ccc(-c2cn3cccnc3n2)cc1`, the GFP response vs DMSO is 471% [may fluoresce violet] (active).

In the case of `Cc1ccc(-n2cc3ccc([N+](=O)[O-])cc3n2)cc1`, the GFP response vs DMSO is 98.2%.

With `O=C1c2ccccc2NC(c2ccc(-c3cccc(Cl)c3)o2)N1O` (configuration not stated), the GFP response vs DMSO is 103%.

Consider `Cc1ccc(SCC2=NNC(=O)C2)cc1`, for which the GFP response vs DMSO was 249% [may fluoresce violet] (active).

Regarding `O=C(NCc1ccccc1Cl)C1CCN(S(=O)(=O)N2CCOCC2)CC1`, the GFP response vs DMSO was 93.8%.

As for `CCOc1cc(/C=N/NC(=O)OC)ccc1OCCSc1ccc(Cl)cc1`, the GFP response vs DMSO is 94.9%.

As for `COc1ccc(CCNC(=O)c2ccccc2-c2ccccc2C(=O)O)cc1OC`, the GFP response vs DMSO was 93%.

For `CC(Oc1cc2oc(=O)c3c(c2cc1Cl)CCCC3)C(=O)NCc1ccncc1` (configuration not stated), the GFP response vs DMSO is 185% [may fluoresce violet] (active).

For `CCc1ccc(S(=O)(=O)N/N=C\c2ccc([N+](=O)[O-])o2)cc1`, the GFP response vs DMSO was 105%.

Take `CCOc1ccc(CN(C)C(=O)c2ccc(=O)[nH]c2)cc1`: the GFP response vs DMSO is 104%.

Take `CSc1nc2nc3c(c(=O)n2[nH]1)CCC3`: the GFP response vs DMSO was 95.3%.

On to `COc1ccc2[nH]c(=O)c(C3c4cc(OC)c(OC)cc4CCN3C(=O)c3ccco3)cc2c1` (configuration not stated), for which the GFP response vs DMSO is 105%.

As to `CCCS(=O)(=O)Nc1ccc(-c2cn3c(n2)SCC3)cc1`, the GFP response vs DMSO was 255% [may fluoresce violet] (active).

Consider `CCN(CC(=O)NCc1cccs1)C(=O)c1ccc(OC)c(S(=O)(=O)N2CCOCC2)c1`, for which the GFP response vs DMSO is 96%.

On to `COc1ccc(C(=O)NC(=S)NNC(=O)c2c(-c3ccccc3)noc2C)cc1`, for which the GFP response vs DMSO is 113%.

On to `O=C(Nc1ccccc1)c1ccc2nsnc2c1`, for which the GFP response vs DMSO was 100%.

Take `CC(CN1CCOCC1)OC(=O)c1ccc(C(C)(C)C)cc1` (configuration not stated): the GFP response vs DMSO is 110%.

For `COCCN1C2=C(COC(C)(C)C2)C(=S)NC1c1ccccc1` (configuration not stated), the GFP response vs DMSO is 234% (active).

On to `CCOC(=O)Cc1csc(NC(=O)CN(C)S(=O)(=O)c2ccc3c(c2)CCC(=O)N3)n1`, for which the GFP response vs DMSO was 96%.

`Cc1ccccc1NC(=O)C1CCCN(C(=O)NCc2ccccc2)C1` (configuration not stated): the GFP response vs DMSO was 105%.

As to `O=C1N=C(N2CCOCC2)CS1`, the GFP response vs DMSO was 99.2%.

On to `Cc1ccc(C2Nc3cccc4cccc(c34)N2)cc1`, for which the GFP response vs DMSO is 110%.

Turning to `CCc1ccc(OCC2c3cc(OC)c(OC)cc3CCN2C(C)=O)cc1` (configuration not stated), the GFP response vs DMSO is 269% [may fluoresce violet] (active).

`CN(C)C(=O)c1cccn(Cc2cccc(C(F)(F)F)c2)c1=O`: the GFP response vs DMSO is 97.2%.

In the case of `Cn1c(=O)n(C)c(=O)n(CC(=O)N2CCCCC2)c1=O`, the GFP response vs DMSO was 95.9%.

For the molecule `CCC(=O)Nc1ccc(C(=O)N2CCN(C(=O)c3ccco3)CC2)cc1`, the GFP response vs DMSO is 104%.

`CC(C)(C)C1CCC(C(=O)NCC(c2cccs2)N2CCOCC2)CC1` (configuration not stated): the GFP response vs DMSO was 99%.

Consider `NC1=NC(c2ccc([N+](=O)[O-])cc2)N(c2ccc(F)cc2)C(N)=N1` (configuration not stated), for which the GFP response vs DMSO is 107%.

On to `Cc1nc(-c2ccc(F)cc2)c(CC(=O)Nc2cc(S(=O)(=O)N3CCCCC3)ccc2C)s1`, for which the GFP response vs DMSO is 105%.

Consider `COc1ccc(C(=O)NN(C)c2nc(-c3ccccc3)cc(C)c2S(C)(=O)=O)cc1`, for which the GFP response vs DMSO is 287% [may fluoresce violet] (active).

Turning to `Cn1sc(=O)c2cc(S(=O)(=O)NC3CC3)ccc21`, the GFP response vs DMSO is 626% [may fluoresce violet] (active).

For `CC(=O)N1c2ccc(S(=O)(=O)NCCC(=O)N(C)C3CCCCC3)cc2CC1C` (configuration not stated), the GFP response vs DMSO was 104%.

As for `COc1cc(C)c(Cl)cc1S(=O)(=O)n1ccnc1`, the GFP response vs DMSO is 92%.

For `CC(C)(C)NC(=O)C(c1ccc(Cl)cc1)N(CCO)C(=O)c1snc(C(N)=O)c1N` (configuration not stated), the GFP response vs DMSO was 97.4%.

For the molecule `Cc1onc(-c2ccccc2)c1C(=O)NNC(=S)NC(=O)c1ccc(F)cc1`, the GFP response vs DMSO is 176% [may fluoresce violet] (active).

For the molecule `COc1ccc(Cn2c(C)c(C)c(C#N)c2NC(=O)Nc2ccc(F)cc2)cc1`, the GFP response vs DMSO was 99.5%.

For the molecule `COc1ccc(CNC(=O)CCn2cccc2)cc1`, the GFP response vs DMSO is 94.3%.

Turning to `CC1CCC(NS(=O)(=O)c2ccc3c(c2)n(C)c(=O)c(=O)n3C)CC1` (configuration not stated), the GFP response vs DMSO was 102%.

Turning to `CCOc1ccc(C(C(=O)NCCOC)N(CCOC)C(=O)CCC(=O)Nc2ccccn2)cc1` (configuration not stated), the GFP response vs DMSO was 296% [may fluoresce violet] (active).

Take `CC12c3ccccc3C(c3ccccc31)C1C(=O)N(Cc3cccnc3)C(=O)C12` (configuration not stated): the GFP response vs DMSO is 107%.

For `O=C(CN1CCCC1)N1CCN(c2ccccc2)CC1`, the GFP response vs DMSO was 91.7%.

Regarding `COc1ccc(CNC(=O)CN2CCC(n3nnc4cc(F)ccc43)CC2)cc1`, the GFP response vs DMSO is 88.8%.

In the case of `CCOC(=O)N1CCN(S(=O)(=O)c2ccc(Br)cc2)CC1`, the GFP response vs DMSO is 576% [may fluoresce violet] (active).
